What all share (experiment): qHTS profiling for inhibitors of Plasmodium falciparum proliferation (AID 504749); also: nearly all actives have a fitted effect of over 60% in size
Conditions in all cases: P. falciparum in erythrocytes, SYBR Green DNA, 72 h; series mostly up to 28.7 µM

In assay [1] the test system is 7G8. An outline of the steps: (§1)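 Quantitative HTS: compounds pinned into medium, infected erythrocytes added (0.3% parasitemia, 2.5% hematocrit), 72 h culture at 37 C under 5% CO2. Saponin/Triton lysis with SYBR Green I, overnight RT, then fluorescence read.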
Assay [2] has as its system ATS95. The method in brief:
as §1

For assay [3], the system named is CP201. An outline of the steps:
as §1

Assay [4] has as its system CP203. An outline of the steps:
as §1

The test system of assay [5] is CP250. The method in brief:
as §1

Assay [6] has as its system CP256. An outline of the steps:
as §1

The test system of assay [7] is CP262. An outline of the steps:
as §1

Assay [8] has as its system CP265. An outline of the steps: as §1
For assay [9], the system named is CP315. An outline of the steps:
as §1

The subject of assay [10] is CP329. An outline of the steps:
as §1

For assay [11], the system named is DIV30. An outline of the steps: as §1
In assay [12] the test system is ECU. The method in brief:
as §1

In assay [13] the test system is N140. The method in brief:
as §1

Assay [14] has as its system PAD. An outline of the steps:
as §1

The subject of assay [15] is PC15. An outline of the steps:
as §1

Assay [16] concerns SC27B. An outline of the steps:
as §1

In assay [17] the test system is TAB113. An outline of the steps: as §1
In assay [18] the test system is TAB165. An outline of the steps:
as §1

The subject of assay [19] is CP269. An outline of the steps: as §1
Assay [20] relates to CP325. The method in brief: as §1

Inconclusive results are not listed. The source made the active and inactive calls. Calls follow the shape of the dose curve; as a rule, active = well fitted inhibition curve with a large enough effect; inconclusive = small, poorly fitted or top-dose-only effect; inactive = flat fitted curve, though single readings scatter.
Potency is read from the fitted curve at half-maximal effect.

On to `OCC1OC(O)C(O)C(O)C1O` (stereo not drawn), for which the Potency result in assay [1], in [2], in assay [3], in [4], in assay [5] and in assay [6] was “inactive” throughout. In addition, the Potency result in assay [7], in [8], in [9], in [10], in assay [11] and in [12] was “inactive” throughout. Further, the Potency entry in assay [13], in [14], in assay [15], in assay [16], in assay [17] and in [18] was “inactive” in each case.

In the case of `CO/N=C(/C(=O)N[C@@H]1C(=O)N2C(C(=O)O)=C(CSc3cnns3)CS[C@H]12)c1csc(N)n1`, the Potency entry in [1], in [2], in [3], in assay [4], in assay [5] and in [6] was “inactive” throughout. Besides, the Potency result in assay [7], in [8], in assay [19], in [9], in assay [20] and in assay [10] was “inactive” in each case. Moreover, the Potency result in assay [11], in [12], in assay [13], in [14], in assay [15] and in assay [16] was “inactive” each time. Moreover, the Potency entry in assay [17] and in assay [18] was “inactive” each time.

For the molecule `C=C[C@@]1(C)C[C@H](OC(=O)CSC(C)(C)CNC(=O)[C@@H](N)C(C)C)[C@@]2(C)C(C)CC[C@@]3(CCC(=O)[C@@H]32)[C@H](C)[C@H]1O` (stereo partly drawn), the Potency in assay [1] was 2.51 µM (active); in assay [2], 5.01 µM (active); in assay [4], 1.07 µM (active); in assay [6], 0.316 µM (active); in assay [7], 0.239 µM (active); in assay [19] it was 1.07 µM (active). The Potency in [9] is 2.69 µM (active); in assay [20], 0.213 µM (active); in assay [10] it was 0.601 µM (active); in [11] it was 7.57 µM (active); in assay [12], 4.47 µM (active); in [13] it was 1.41 µM (active). Also, the Potency in assay [14] was 4.47 µM (active); in [16], 5.62 µM (active); in [17], 5.62 µM (active); in [18], 4.47 µM (active).

`O=C(O)Cc1sc(-c2ccc(Cl)cc2)nc1-c1ccccc1`: the Potency entry in [1], in [2], in [3], in [4], in [5] and in [6] was “inactive” each time. Besides, the Potency result in assay [7], in assay [8], in assay [19], in assay [9], in assay [20] and in assay [10] was “inactive” throughout. Further, the Potency result in assay [11], in assay [12], in assay [13], in assay [14], in assay [15] and in [16] was “inactive” each time. In addition, the Potency entry in assay [17] and in assay [18] was “inactive” throughout.

On to `Cn1cc(C(=O)[C@@H]2CCc3[nH]cnc3C2)c2ccccc21`, for which the Potency result in [2], in assay [3], in assay [4], in assay [5], in assay [6] and in assay [7] was “inactive” throughout. For the same molecule, the Potency entry in [8], in assay [19], in assay [9], in assay [20], in assay [10] and in assay [11] was “inactive” in each case. In addition, the Potency result in [12], in assay [13], in assay [14], in [15], in assay [16] and in assay [17] was “inactive” throughout. In addition, the Potency result in [18] was “inactive”.

As for `CC(=O)C1(O)Cc2c(O)c3c(c(O)c2C(OC2CC(N)C(O)C(C)O2)C1)C(=O)c1c(O)cccc1C3=O` (stereo not drawn), the Potency in assay [1] was 0.708 µM (active); in assay [2] it was 6.31 µM (active); in [5] it was 11.2 µM (active); in [6], 10 µM (active); in assay [7] it was 12 µM (active); in assay [8] it was 10 µM (active). Further, the Potency in assay [19] is 15.1 µM (active); in [10], 12 µM (active); in assay [12], 8.91 µM (active); in assay [13], 7.08 µM (active); in assay [14], 10 µM (active); in assay [15] it was 11.2 µM (active). For the same molecule, the Potency in assay [16] is 4.47 µM (active); in assay [17] it was 6.31 µM (active); in [18], 4.47 µM (active).

As to `CCCC(=O)Nc1c(I)cc(I)c(C[C@H](CC)C(=O)O)c1I`, the Potency entry in assay [1], in assay [2], in [3], in assay [4], in assay [5] and in assay [6] was “inactive” in each case. For the same molecule, the Potency result in assay [7], in assay [8], in assay [19], in [9], in [20] and in assay [10] was “inactive” in each case. The Potency result in assay [11], in assay [12], in [13], in assay [14], in assay [15] and in [16] was “inactive” throughout. Besides, the Potency entry in [17] and in assay [18] was “inactive” each time.

For `Nc1ncn(C2C[C@H](O)[C@@H](CO)O2)c(=O)n1` (stereo partly drawn), the Potency result in assay [1], in [2], in assay [3], in [4], in assay [5] and in [6] was “inactive” in each case. Further, the Potency result in [7], in assay [8], in [19], in assay [9], in assay [20] and in assay [10] was “inactive” throughout. Besides, the Potency entry in [11], in assay [12], in [13], in assay [14], in [15] and in assay [16] was “inactive” throughout. The Potency result in assay [17] and in assay [18] was “inactive” throughout.

The values above are taken from PubChem BioAssay (NCATS).
